Values without a mark were called inactive. For some of these results: Potency and affinity values are given separately. Activity calls are given as the source filed them. Unless noted, how the calls were made is not given here.

Assay [1] in a line: antimalarial activity against Dd2 strain (AID 2302;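 active means growth inhibition above 50% at the single 2 µM test dose, taken to imply half-maximal potency below 2 µM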;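 further: 0% = DMSO untreated growth and 100% = chloroquine plus artemisinin killed control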). The conditions noted are these: P. falciparum Dd2 in RBCs, LDH growth readout, 72 h; at 2 µM; active compounds read high.
The nature of assay [2]: HepG2 cytotoxicity, primary screen, cytotoxicity control for P. falciparum antimalarial project, cell-based, ATP luminescence (AID 2303;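 active means inhibition above 50%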;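 further: 0% = DMSO wells and 100% = digitonin-killed cells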). The conditions noted are these: HepG2 viability, 24-48 h, at 10 µM, active compounds read high.
Assay [3] deals with L-lactate dehydrogenase (Plasmodium falciparum (isolate CDC / Honduras)) (UniProt Q27743). Nature of the assay: PfLDH activity inhibition – cell lysate, 3D7 strain, counter-screen for P. falciparum growth inhibition project (AID 2304).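 Further: 0% = vehicle and 100% = reference inhibitor.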 The settings on record: P. falciparum 3D7 crude extract, LDH APAD/NBT absorbance; at 2 µM; active compounds read high. For orientation: A counterscreen serves to expose hits that act by an unwanted route or on another target.

The nature of assay [4]: inhibition of 3D7 malaria parasite growth – strain 3D7 (AID 2306).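 Further: 0% = DMSO wells and 100% = chloroquine plus artemisinin control wells.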 The conditions noted are these: P. falciparum 3D7 erythrocytic growth, LDH absorbance, 72 h; at 2 µM; active compounds read high.
The target in assay [5] is Calcium-dependent protein kinase 1 (Plasmodium falciparum (isolate 3D7)) (UniProt P62344). Briefly: PfCDPK1 kinase inhibitors, biochemical, TCAMS library (AID 1159585; cut-off not given, nearly all actives have IC50 up to about 0.98 µM;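 further: inhibitors leave more ATP so luminescence rises with inhibition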). The conditions noted are these: recombinant PfCDPK1, Kinase-Glo ATP depletion luminescence. Background: Kinase-Glo reads ATP consumption through a luciferase reaction.
For assay [6], the target named is Plasmodium falciparum protein kinase 6 (PK6, PF3D7_1337100) (UniProt Q8IDW1). Nature of the assay: PfPK6 kinase inhibitors, biochemical, TCAMS library (AID 1159586). The settings on record: recombinant PfPK6, Kinase-Glo ATP depletion luminescence.
In assay [7] the target is Protein kinase 7 (PK7), Plasmodium falciparum 3D7 (PF3D7_0213400) (UniProt Q7YTF7). Nature of the assay: inhibition of Plasmodium PK7 catalytic activity – biochemical, TCAMS antimalarial set, Kinase-Glo luminescence (AID 1159587). The conditions noted are these: recombinant PfPK7, Kinase-Glo ATP depletion luminescence.
Assay [8] has as its target Calcium-dependent protein kinase 4 (Plasmodium falciparum (isolate 3D7)) (UniProt Q8IBS5). Briefly: PfCDPK4 kinase inhibitors, biochemical, TCAMS library (AID 1159588; cut-off not given, nearly all actives have IC50 up to about 0.91 µM). The conditions noted are these: recombinant PfCDPK4, Kinase-Glo ATP depletion luminescence.

Plasmodium falciparum protein kinase 6 (PK6, PF3D7_1337100), sequence (Q8IDW1 1-305): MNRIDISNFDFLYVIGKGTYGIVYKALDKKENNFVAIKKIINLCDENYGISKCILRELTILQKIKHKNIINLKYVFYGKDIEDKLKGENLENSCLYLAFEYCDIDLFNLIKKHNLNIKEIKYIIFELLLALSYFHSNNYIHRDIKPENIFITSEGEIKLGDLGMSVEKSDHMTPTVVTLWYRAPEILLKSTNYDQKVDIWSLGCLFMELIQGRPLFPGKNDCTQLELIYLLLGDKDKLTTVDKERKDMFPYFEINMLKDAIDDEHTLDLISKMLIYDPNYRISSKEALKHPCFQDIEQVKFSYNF
Calcium-dependent protein kinase 4 (Plasmodium falciparum (isolate 3D7)), sequence (Q8IBS5 whole entry, looked up): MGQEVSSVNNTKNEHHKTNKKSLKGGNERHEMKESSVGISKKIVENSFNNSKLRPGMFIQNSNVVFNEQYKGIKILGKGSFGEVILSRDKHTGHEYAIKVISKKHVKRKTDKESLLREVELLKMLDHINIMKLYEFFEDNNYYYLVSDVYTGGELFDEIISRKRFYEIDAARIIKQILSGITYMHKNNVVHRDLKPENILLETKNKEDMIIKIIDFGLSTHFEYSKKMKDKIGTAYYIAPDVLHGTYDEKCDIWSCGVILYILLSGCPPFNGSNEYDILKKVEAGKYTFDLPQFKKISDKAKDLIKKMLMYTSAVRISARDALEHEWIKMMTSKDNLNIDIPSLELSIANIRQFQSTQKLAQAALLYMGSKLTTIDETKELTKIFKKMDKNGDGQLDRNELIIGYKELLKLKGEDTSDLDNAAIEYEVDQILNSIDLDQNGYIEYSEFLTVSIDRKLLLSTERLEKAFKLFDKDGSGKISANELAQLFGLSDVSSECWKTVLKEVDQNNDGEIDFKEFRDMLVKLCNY
Protein kinase 7 (PK7), Plasmodium falciparum 3D7 (PF3D7_0213400), sequence (Q7YTF7 1-343): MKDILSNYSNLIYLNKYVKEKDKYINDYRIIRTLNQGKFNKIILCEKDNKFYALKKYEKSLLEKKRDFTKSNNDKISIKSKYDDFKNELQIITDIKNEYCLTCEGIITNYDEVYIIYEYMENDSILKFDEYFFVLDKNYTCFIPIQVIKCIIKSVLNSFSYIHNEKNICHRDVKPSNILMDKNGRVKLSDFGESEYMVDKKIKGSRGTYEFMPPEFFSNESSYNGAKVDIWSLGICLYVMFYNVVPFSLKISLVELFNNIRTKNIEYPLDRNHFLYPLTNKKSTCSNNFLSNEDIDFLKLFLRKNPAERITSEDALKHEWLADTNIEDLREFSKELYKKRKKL
Calcium-dependent protein kinase 1 (Plasmodium falciparum (isolate 3D7)), sequence (P62344 whole entry, looked up): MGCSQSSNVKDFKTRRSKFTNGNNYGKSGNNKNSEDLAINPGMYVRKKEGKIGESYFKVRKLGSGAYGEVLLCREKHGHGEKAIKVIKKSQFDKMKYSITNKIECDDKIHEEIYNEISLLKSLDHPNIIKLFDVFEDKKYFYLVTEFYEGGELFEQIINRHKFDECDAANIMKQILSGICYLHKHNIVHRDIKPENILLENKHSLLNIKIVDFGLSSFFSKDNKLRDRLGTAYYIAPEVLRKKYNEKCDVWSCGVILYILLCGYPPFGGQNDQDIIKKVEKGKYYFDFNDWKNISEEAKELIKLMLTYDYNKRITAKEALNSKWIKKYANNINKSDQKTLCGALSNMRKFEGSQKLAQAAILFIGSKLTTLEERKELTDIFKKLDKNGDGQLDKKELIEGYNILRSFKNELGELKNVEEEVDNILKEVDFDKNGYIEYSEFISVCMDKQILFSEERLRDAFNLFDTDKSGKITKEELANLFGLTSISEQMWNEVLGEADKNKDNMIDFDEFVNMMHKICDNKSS
L-lactate dehydrogenase (Plasmodium falciparum (isolate CDC / Honduras)), sequence (Q27743 whole entry, looked up): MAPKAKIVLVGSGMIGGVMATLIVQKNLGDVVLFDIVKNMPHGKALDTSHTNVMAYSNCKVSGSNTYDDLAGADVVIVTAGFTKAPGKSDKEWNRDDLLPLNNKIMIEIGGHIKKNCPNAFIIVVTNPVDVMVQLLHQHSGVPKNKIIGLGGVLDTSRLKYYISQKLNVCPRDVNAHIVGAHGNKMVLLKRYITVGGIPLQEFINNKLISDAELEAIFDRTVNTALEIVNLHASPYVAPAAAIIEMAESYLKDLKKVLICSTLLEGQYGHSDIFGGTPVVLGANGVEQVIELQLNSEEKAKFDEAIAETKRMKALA

The inhibition is the relative decrease from the control value, in per cent. With `CCc1cccc2c(C#N)cn(CC(=O)NCCc3ccccc3)c12`, the growth inhibition in assay [1] is 64% (active); in assay [4], 95% (active). The inhibition in assay [2] was 1%; in assay [3], 2%. Further, the result in assay [5], in assay [6], in assay [7] and in assay [8] was inactive.
As for `COc1ccc(-c2onc(C(F)(F)F)c2-c2cc3ccccc3o2)c(O)c1`, the growth inhibition in assay [1] was 15%; in assay [4], 93% (active). The inhibition is 6% in assay [2] and 0% in assay [3]. Moreover, the result in assay [5], in assay [6], in assay [7] and in assay [8] was inactive.
For `COc1c(F)ccc2ncc(Cl)c(CCN3CCC(NCc4ccc5c(n4)NC(=O)CS5)CC3)c12`, the growth inhibition in assay [1] is 29%; in assay [4], 98% (active). Moreover, the inhibition in assay [2] was 30%; in assay [3] it was 2%. Moreover, the outcome in assay [5], in assay [6], in assay [7] and in assay [8] was inactive.
Turning to `Cc1ccc(C(NC(=O)C2CCCCC2)c2ccc3cccnc3c2O)cc1` (stereo not given), the values for the growth inhibition in assay [1] and in assay [4] were 59% (active) and 91% (active), respectively. In addition, the inhibition in assay [2] was 69% (active); in assay [3], 2%. Besides, the result in assay [5], in assay [6], in assay [7] and in assay [8] was inactive.
Turning to `CCOC(=O)Cn1ccc2c(NCc3ccccc3)nc(C)nc21`, the growth inhibition in assay [1] is 0%; in assay [4], 96% (active). Besides, the inhibition in assay [2] is 64% (active); in assay [3], -1%. The result in assay [5], in assay [6], in assay [7] and in assay [8] was inactive.
For the molecule `O=C(Nc1ccccc1)N(Cc1ccccc1-c1cccc(CNCCc2ccccc2)c1)C1CCN(Cc2ccccc2)CC1`, the figures for the growth inhibition in assay [1] and in assay [4] were 59% (active) and 100% (active), respectively. The inhibition in assay [2] was 95% (active); in assay [3], 4%. Further, the outcome in assay [5], in assay [6], in assay [7] and in assay [8] was inactive.
On to `Cc1nc(N)nc(N)c1OCCCOc1cccc(Cl)c1Cl`, for which the growth inhibition in assay [1] was 95% (active); in assay [4] it was 93% (active). For the same molecule, the inhibition in assay [2] was 59% (active); in assay [3], -2%. Further, the outcome in assay [5], in assay [6], in assay [7] and in assay [8] was inactive.
Consider `CN1CCC(NCc2cccc(-c3nn(C)c4nc(NC5CCCC5)ncc34)c2)CC1`, for which the values for the growth inhibition in assay [1] and in assay [4] were 44% and 98% (active), respectively. Moreover, the inhibition was 1% in assay [2] and -2% in assay [3]. Besides, the outcome in assay [5], in assay [6], in assay [7] and in assay [8] was inactive.
`Brc1ccc(Nc2ccnc3cc(-c4nccs4)ccc23)cc1Oc1ccnc2cc(-c3nccs3)ccc12`: the values for the growth inhibition in assay [1] and in assay [4] were 83% (active) and 91% (active), respectively. Also, the inhibition in assay [2] is 15%; in assay [3] it was -4%. Further, the result in assay [5], in assay [6], in assay [7] and in assay [8] was inactive.
Turning to `COc1ccc(Cc2cnc3nc(N)nc(N)c3c2C)cc1`, the growth inhibition is 96% (active) in assay [1] and 90% (active) in assay [4]. Moreover, the inhibition is 65% (active) in assay [2] and -2% in assay [3]. Moreover, the outcome in assay [5], in assay [6], in assay [7] and in assay [8] was inactive.
With `Cc1[nH]nc2cc(Nc3ccnc(Nc4cccc(CN5CCOCC5)c4)n3)ccc12`, the results for the growth inhibition in assay [1] and in assay [4] were -10% and 83% (active), respectively. The inhibition in assay [2] is 33%; in assay [3], -8%. For the same molecule, the outcome in assay [5], in assay [6], in assay [7] and in assay [8] was inactive.
For `CCOC(=O)c1ccc(NC(=O)N[C@@H](Cc2ccc(O)cc2)C(=O)NC2CCN(Cc3ccc4c(c3)OCO4)CC2)cc1`, the growth inhibition in assay [1] was 24%; in assay [4], 86% (active). In addition, the inhibition was -1% in assay [2] and 3% in assay [3]. In addition, the outcome in assay [5], in assay [6], in assay [7] and in assay [8] was inactive.
Consider `O=C(Nc1cccc(-c2ccc(-c3nc4ccccc4[nH]3)s2)c1)c1ccncc1`, for which the figures for the growth inhibition in assay [1] and in assay [4] were 29% and 92% (active), respectively. Further, the inhibition in assay [2] is 67% (active); in assay [3] it was -9%. Moreover, the result in assay [5], in assay [6], in assay [7] and in assay [8] was inactive.
As for `CCC(=O)Nc1ccc(C(O)CN2CCC3(C=Cc4ccccc4O3)CC2)cc1` (stereo not given), the figures for the growth inhibition in assay [1] and in assay [4] were 47% and 93% (active), respectively. In addition, the inhibition in assay [2] was 48%; in assay [3], -1%. Moreover, the outcome in assay [5], in assay [6], in assay [7] and in assay [8] was inactive.
Turning to `Cc1cc(NC(=O)NCCN2CCC(NS(=O)(=O)c3cccc(Br)c3)C2)c2ccccc2n1` (stereo not given), the growth inhibition was 58% (active) in assay [1] and 99% (active) in assay [4]. Further, the inhibition is 0% in assay [2] and -2% in assay [3]. Further, the outcome in assay [5], in assay [6], in assay [7] and in assay [8] was inactive.
For `Oc1ccccc1CCNC1CCc2ccccc2C1` (stereo not given), the growth inhibition was 95% (active) in assay [1] and 96% (active) in assay [4]. In addition, the inhibition was -4% in assay [2] and 4% in assay [3]. For the same molecule, the outcome in assay [5], in assay [6], in assay [7] and in assay [8] was inactive.
For the molecule `CC(C)Nc1cc(C(=O)N[C@@H](Cc2ccccc2)[C@H](O)CNC2CCCCC2)cc(N2CCCCS2(=O)=O)c1`, the growth inhibition in assay [1] and in assay [4] was 98% (active) each time. The inhibition in assay [2] was 9%; in assay [3], 4%. Moreover, the result in assay [5], in assay [6], in assay [7] and in assay [8] was inactive.
On to `CCN1CCN(CCCCNc2c3ccccc3nc3ccccc23)CC1`, for which the growth inhibition in assay [1] is -5%; in assay [4], 100% (active). The inhibition was 22% in assay [2] and 8% in assay [3]. Besides, the outcome in assay [5], in assay [6], in assay [7] and in assay [8] was inactive.
In the case of `CC(O)C1CCCCN1C(=O)c1ccc(-c2ccc(-c3nc4ccc(F)cc4[nH]3)cc2)cc1` (stereo not given), the growth inhibition in assay [1] is 99% (active); in assay [4] it was 101% (active). In addition, the inhibition in assay [2] was 43%; in assay [3] it was -3%. Moreover, the result in assay [5], in assay [6], in assay [7] and in assay [8] was inactive.
`Cc1cccc2[nH]c(-c3ccc(-c4ccc(NC(=O)C(C)CN(C)C)cc4)cc3)nc12` (stereo not given): the growth inhibition in assay [1] and in assay [4] was 99% (active) each time. Moreover, the results for the inhibition in assay [2] and in assay [3] were 18% and -6%, respectively. The outcome in assay [5], in assay [6], in assay [7] and in assay [8] was inactive.
